Laboratory results taken from article PMC7862700, “An all-to-all approach to the identification of sequence-specific readers for epigenetic DNA modifications on cytosine”.

What was measured:
Assay in all cases: DAPPL (digital affinity profiling via proximity ligation, sequencing); 10 mM Tris-HCl pH 7.5, 50 mM NaCl, 1 mM DTT, 4% glycerol, room temperature, 30 min; GST-TFs on glutathione beads, 16-mer random dsDNA library, 0.1% formaldehyde crosslink after washing; high values mean tight binding
Conditions in all cases: protein: recombinant; tags: N-terminal GST; dsDNA, one strand shown
FLI1 = molecular target: T1, FLI1 (Homo sapiens, UniProt Q01543 1-452)
T1 sequence: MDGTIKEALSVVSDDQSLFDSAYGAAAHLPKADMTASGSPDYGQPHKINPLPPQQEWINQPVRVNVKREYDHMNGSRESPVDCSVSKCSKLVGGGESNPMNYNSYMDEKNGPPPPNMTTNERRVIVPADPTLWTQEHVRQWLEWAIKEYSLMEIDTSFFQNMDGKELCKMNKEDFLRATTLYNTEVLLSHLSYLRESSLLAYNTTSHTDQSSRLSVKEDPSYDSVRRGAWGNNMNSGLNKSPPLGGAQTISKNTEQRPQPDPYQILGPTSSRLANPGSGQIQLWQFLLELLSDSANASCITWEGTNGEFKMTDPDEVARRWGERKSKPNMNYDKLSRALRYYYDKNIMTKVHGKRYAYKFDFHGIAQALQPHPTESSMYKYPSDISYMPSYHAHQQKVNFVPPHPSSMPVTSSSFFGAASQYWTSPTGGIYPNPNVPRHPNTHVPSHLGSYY
Method in brief: (§1)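 Yeast served to express human transcription factors as GST fusions, which were then captured on glutathione beads and labelled with DNA barcodes. Pooled with a tag-only sample, they were incubated with 200 nmole of a 16-mer random double-stranded DNA library for 30 min at room temperature in Tris/NaCl/DTT/glycerol buffer, washed, crosslinked with 0.1% formaldehyde, ligated by proximity, amplified by PCR and sequenced. Dividing each hexamer's read frequency for a factor by its frequency for the tag-only sample gives the binding signal.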

ELK3 = molecular target: T2, ELK3 (Homo sapiens, UniProt P41970 1-407)
T2 sequence: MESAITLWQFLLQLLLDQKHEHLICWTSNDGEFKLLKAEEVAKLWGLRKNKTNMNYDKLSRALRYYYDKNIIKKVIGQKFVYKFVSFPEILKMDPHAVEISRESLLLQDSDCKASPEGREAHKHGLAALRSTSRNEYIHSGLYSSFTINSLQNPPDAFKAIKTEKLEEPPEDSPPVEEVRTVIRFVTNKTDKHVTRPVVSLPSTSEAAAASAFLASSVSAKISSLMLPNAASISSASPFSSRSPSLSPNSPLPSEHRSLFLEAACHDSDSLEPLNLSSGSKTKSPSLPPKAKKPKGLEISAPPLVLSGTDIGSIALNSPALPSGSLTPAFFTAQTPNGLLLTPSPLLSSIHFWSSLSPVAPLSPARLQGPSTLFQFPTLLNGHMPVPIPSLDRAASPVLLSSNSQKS
Method in brief: as §1

SPIC = molecular target: T3, SPIC (Homo sapiens, UniProt Q8N5J4 1-248)
T3 sequence: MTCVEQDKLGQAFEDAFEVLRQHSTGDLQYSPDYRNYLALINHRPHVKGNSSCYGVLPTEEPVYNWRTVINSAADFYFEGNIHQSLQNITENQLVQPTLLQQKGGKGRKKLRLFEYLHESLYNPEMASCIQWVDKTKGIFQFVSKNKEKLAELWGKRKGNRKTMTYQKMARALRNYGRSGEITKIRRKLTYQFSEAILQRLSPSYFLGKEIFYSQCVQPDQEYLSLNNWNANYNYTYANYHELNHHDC
Method in brief: as §1

ELK4 = molecular target: T4, ELK4 (Homo sapiens, UniProt P28324-2 1-405)
T4 sequence: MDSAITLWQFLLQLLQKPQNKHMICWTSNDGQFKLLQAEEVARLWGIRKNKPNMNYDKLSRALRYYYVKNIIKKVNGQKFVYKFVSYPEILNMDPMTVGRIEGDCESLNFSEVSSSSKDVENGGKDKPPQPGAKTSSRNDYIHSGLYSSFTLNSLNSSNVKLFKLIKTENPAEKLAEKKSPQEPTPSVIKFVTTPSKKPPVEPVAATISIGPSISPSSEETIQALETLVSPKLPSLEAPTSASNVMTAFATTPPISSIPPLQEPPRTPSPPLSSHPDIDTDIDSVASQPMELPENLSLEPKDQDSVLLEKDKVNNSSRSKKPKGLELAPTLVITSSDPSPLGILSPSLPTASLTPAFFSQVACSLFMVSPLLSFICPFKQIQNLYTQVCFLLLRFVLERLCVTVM
Method in brief: as §1

ELF3 = molecular target: T5, ELF3 (Homo sapiens, UniProt P78545 1-371)
T5 sequence: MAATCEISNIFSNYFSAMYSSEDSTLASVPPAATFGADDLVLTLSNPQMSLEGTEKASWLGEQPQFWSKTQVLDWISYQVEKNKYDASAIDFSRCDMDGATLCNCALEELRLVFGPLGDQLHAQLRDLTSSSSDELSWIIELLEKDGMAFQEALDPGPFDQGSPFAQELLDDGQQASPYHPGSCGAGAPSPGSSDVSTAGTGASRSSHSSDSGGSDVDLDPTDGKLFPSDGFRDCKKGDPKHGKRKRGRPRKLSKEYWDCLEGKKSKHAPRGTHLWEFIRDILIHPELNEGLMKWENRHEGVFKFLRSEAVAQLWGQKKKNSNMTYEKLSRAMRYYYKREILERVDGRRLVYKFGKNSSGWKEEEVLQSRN
Method in brief: as §1

ETV1 = ETV1 (Homo sapiens, UniProt P50549 1-477)
ETV1, sequence (P50549 whole entry): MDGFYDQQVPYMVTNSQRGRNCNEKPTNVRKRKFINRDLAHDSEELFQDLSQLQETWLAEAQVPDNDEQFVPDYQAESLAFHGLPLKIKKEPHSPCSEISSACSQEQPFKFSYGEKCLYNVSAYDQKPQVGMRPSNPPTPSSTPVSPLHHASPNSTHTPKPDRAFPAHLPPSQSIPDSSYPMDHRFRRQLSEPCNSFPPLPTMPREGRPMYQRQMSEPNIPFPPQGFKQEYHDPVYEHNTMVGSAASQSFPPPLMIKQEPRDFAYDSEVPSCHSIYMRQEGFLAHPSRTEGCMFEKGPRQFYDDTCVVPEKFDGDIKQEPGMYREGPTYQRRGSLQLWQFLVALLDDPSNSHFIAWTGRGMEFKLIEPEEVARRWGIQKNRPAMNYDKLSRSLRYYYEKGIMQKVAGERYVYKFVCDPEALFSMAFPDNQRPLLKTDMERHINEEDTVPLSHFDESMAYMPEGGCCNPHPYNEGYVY
Method in brief: as §1

ERF = molecular target: T6, ERF (Homo sapiens, UniProt P50548 1-548)
T6 sequence: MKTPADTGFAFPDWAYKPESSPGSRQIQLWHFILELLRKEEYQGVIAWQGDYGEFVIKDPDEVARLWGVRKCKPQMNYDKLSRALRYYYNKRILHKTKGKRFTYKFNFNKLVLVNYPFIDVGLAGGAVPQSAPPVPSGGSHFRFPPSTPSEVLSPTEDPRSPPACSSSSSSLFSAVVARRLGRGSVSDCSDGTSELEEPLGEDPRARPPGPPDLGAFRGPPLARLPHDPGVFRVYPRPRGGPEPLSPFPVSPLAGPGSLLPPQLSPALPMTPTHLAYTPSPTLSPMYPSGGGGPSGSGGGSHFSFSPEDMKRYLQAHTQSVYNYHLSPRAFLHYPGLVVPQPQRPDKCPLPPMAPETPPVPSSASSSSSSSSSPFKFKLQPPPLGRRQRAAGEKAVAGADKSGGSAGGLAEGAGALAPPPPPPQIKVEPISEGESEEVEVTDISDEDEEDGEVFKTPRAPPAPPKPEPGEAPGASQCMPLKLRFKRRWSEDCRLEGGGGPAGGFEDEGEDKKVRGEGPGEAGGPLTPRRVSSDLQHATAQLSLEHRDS
Method in brief: as §1

ETS2 = molecular target: T7, ETS2 (Homo sapiens, UniProt P15036 1-469)
T7 sequence: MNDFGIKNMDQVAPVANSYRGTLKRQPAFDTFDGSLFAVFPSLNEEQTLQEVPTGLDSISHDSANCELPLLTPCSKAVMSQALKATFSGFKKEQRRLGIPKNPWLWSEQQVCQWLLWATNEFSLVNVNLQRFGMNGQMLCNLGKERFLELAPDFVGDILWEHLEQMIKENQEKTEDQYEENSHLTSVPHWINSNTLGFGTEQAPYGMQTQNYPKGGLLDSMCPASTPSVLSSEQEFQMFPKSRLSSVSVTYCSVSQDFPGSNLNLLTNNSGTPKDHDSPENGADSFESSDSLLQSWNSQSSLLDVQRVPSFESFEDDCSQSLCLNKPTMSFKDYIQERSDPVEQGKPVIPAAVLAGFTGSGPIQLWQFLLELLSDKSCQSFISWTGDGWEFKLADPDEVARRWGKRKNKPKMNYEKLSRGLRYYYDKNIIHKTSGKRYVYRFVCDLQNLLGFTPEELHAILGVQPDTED
Method in brief: as §1

ETV6 = ETV6 (Homo sapiens, UniProt P41212 1-452)
ETV6, sequence (P41212 whole entry): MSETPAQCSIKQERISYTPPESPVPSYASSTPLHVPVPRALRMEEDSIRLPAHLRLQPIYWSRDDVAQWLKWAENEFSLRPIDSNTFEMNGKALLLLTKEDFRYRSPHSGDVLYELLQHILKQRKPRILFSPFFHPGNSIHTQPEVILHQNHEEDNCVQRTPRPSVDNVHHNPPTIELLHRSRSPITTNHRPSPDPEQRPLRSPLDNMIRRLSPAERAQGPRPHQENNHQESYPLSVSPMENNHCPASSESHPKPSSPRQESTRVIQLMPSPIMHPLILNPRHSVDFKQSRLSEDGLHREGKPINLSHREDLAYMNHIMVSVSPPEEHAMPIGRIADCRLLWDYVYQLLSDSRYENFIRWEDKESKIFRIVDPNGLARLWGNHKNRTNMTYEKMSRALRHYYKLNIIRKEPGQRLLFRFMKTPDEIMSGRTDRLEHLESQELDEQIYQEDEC
Method in brief: as §1

TAAGGG
binding signal (FLI1): 1.01 fold enrichment (6-mer frequency, TF over GST control)
binding signal (ELK3): 1.04 fold enrichment (6-mer frequency, TF over GST control)
binding signal (SPIC): 1.18 fold enrichment (6-mer frequency, TF over GST control)
binding signal (ELK4): 1.1 fold enrichment (6-mer frequency, TF over GST control)
binding signal (ELF3): 1.09 fold enrichment (6-mer frequency, TF over GST control)
binding signal (ETV1): 1.05 fold enrichment (6-mer frequency, TF over GST control)
binding signal (ERF): 1.01 fold enrichment (6-mer frequency, TF over GST control)
binding signal (ETS2): 1 fold enrichment (6-mer frequency, TF over GST control)
binding signal (ETV6): 1.01 fold enrichment (6-mer frequency, TF over GST control)
